# Test results taken from PubChem BioAssay AID2501 (Southern Research Specialized Biocontainment Screening …, 2010).
# Screen size: about 2,200 compounds; about 1,200 (55%) were called active. Cut-off not given; nearly all actives show IC50 up to about 92 µM. So high a share suggests a set chosen from earlier hits. The list shows a part of the results.
# Assay: counter assay for TAg ATPase ADP read-out – biochemical, ADP-Hunter, fluorescence, counter-screen (AID 2501);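 further: purified T antigen ATPase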
# Details: series mostly up to 100 µM
row,Structure (SMILES),IC50
1,O=S(=O)(O)c1cc(O)c2c(O)c(N=Nc3cc(Cl)ccc3O)c(S(=O)(=O)O)cc2c1,81.2 µM (active)
2,CCOC(=O)CNc1c(-c2ccc(O)cc2)nc2ccccn12,4.76 µM (active)
3,COCCn1nnnc1C(c1cc2cc(OC)c(OC)cc2[nH]c1=O)N1CCN(c2ccc(O)cc2)CC1 (centres undefined),8.81 µM (active)
4,Cc1ccc(S(=O)(=O)n2nc(OC(=O)c3ccccc3C)cc2N)cc1,inactive
5,Cc1ccc(NC(=S)NCC2CCN(C(C)c3ccccc3)C2)cc1C (centres undefined),inactive
6,CCCN1C(=O)/C(=C/c2ccc(OCc3ccc(C(=O)O)cc3)c(OC)c2)NC1=S,inactive
7,COc1cccc(NS(=O)(=O)c2ccc3c(c2)C2C=CCC2C(c2ccc(C(=O)O)cc2)N3)c1 (centres undefined),inactive
8,O=C(CC(=O)N/N=C/c1ccc(O)cc1)N/N=C/c1ccc(O)cc1,1.98 µM (active)
9,CCOC(=O)C1CCN(c2nc(N)c3c(N)nc(SCC(=O)O)cc3c2C#N)CC1,inactive
10,O=C(N/N=C/c1ccc(O)c(O)c1)c1ccc(CSc2cccc3cccnc23)cc1,29 µM (active)
11,O=c1c2ccccc2sn1-c1nccs1,14.1 µM (active)
12,CN(C)c1ccc(Nc2nc(-c3cccnc3)cs2)cc1,5.96 µM (active)
13,COc1cc(/C=N/NC(=O)NC2CCCCC2)ccc1O,3.75 µM (active)
14,O=C(COc1cccc2cccnc12)N/N=C/c1ccc(O)cc1,73.5 µM (active)
15,COc1ccc(CNc2ccc(N3CCOCC3)cc2)cc1,10.5 µM (active)
16,COc1ccccc1NC(=O)c1c([N+](=O)[O-])cnn1C,inactive
17,Nc1nc[nH]c(=O)c1N=Cc1ccccc1,12.2 µM (active)
18,CCCCOC(=O)c1ccc(NC(=O)Nc2ccc(OC)c(OC)c2)cc1,inactive
19,O=C1NN(c2ccccc2)C(=O)/C1=C\c1ccc(-c2cc([N+](=O)[O-])ccc2O)o1,6.89 µM (active)
20,Cc1c(CCO)c(=O)n(C)n1C(=O)c1ccc(Cl)cc1,inactive
21,COC(=O)/C(=C/Nc1ccc(O)cc1)[N+](=O)[O-],3.8 µM (active)
22,Cc1ccc(C2C=NN(c3ccccc3)C2=O)cc1 (centres undefined),12.2 µM (active)
23,COc1cc(-c2nc(=S)[nH][nH]2)cc(OC)c1OC,10.7 µM (active)
24,CCOC(=O)C1CCN(C(=O)COC(=O)CSc2ccc([N+](=O)[O-])cc2)CC1,inactive
25,CNc1ccc(/C=C(\C#N)C(=O)Nc2ccccn2)cc1[N+](=O)[O-],inactive
26,CCOc1ccc(CCNC(=O)c2cc(-c3ccccc3)c(N3CCOCC3)s2)cc1OCC,inactive

row,Structure (SMILES),IC50
1,On1ccccc1=S,inactive
2,COc1ccc(N2CSC3=C(C#N)C(c4cccs4)CC(=O)N3C2)cc1 (centres undefined),7.88 µM (active)
3,CCCc1cc(C(=O)N2CCCC(C(=O)c3cccc4ccccc34)C2)n(C)n1 (centres undefined),inactive
4,C=C1CC(C(=O)N/N=C/c2ccc(O)cc2)C1,5.39 µM (active)
5,O=C(CCC(=O)N1CCN(c2ccc(O)cc2)CC1)c1cccs1,2.87 µM (active)
6,Cc1cc(S(=O)(=O)Nc2c(C)nc3nc[nH]n3c2=O)ccc1F,inactive
7,Nc1n[nH]c(=S)n1/N=C1/C(=O)Nc2ccccc21,9.5 µM (active)
8,Cc1ccc(-n2ncc3c(N4CCN(c5ccc(F)cc5)CC4)ncnc32)c(C)c1,inactive
9,CNC(=S)N1CCN(c2ccc(OC)cc2)CC1,8.87 µM (active)
10,CC(NCC(=O)Nc1cc(S(=O)(=O)N2CCCCCC2)ccc1Cl)c1ccccc1 (centres undefined),inactive
11,CC(C)CCNC(=O)CCCc1ccccc1,inactive
12,CC(=O)Nc1ccc(OC(=O)C(CCS(C)(=O)=O)N2C(=O)c3ccccc3C2=O)cc1 (centres undefined),7.41 µM (active)
13,N#CC1=C(S)N(c2ccccc2)C(c2ccc(-c3ccc(Cl)c(Cl)c3)o2)NC1=O (centres undefined),inactive
14,O=C(Nc1ccon1)c1cc2ccccc2oc1=O,inactive
15,CC(=O)c1ccc2c3c(cccc13)C(=O)N(c1c(C)nn(C)c1C)C2=O,inactive
16,Cc1ccc(-c2nnc(Nc3ccc(O)cc3)c3ccccc23)cc1S(=O)(=O)NCCO,5.63 µM (active)
17,CS(=O)(=O)c1ccc2c(c1)SC1=NC(=O)/C(=C/c3ccco3)C(=N)N12,inactive
18,O=C1CCCCN1CCC(=O)N1CCCC(Nc2ccccc2)C1 (centres undefined),inactive
19,CN(C)/C=C(\C#N)C(=O)Nc1ccc(O)cc1F,10.3 µM (active)
20,Cc1cc(C)nc(NC2=NCC(=O)N2c2cc(Cl)cc(Cl)c2)n1,inactive
21,COc1ccc(/C=N\NC(=O)c2ccc(=O)[nH]n2)cc1O,3.12 µM (active)
22,CCN(CC)CCCCN1c2ccccc2Sc2ccccc21,6.81 µM (active)
23,NNc1nc(-c2ccccc2)nc(-c2ccccc2)c1Br,inactive
24,CCN(CC)C(=S)SSC(=S)N(CC)CC,inactive
25,COc1ccc(CNS(=O)(=O)c2ccc3c(c2)N(C)CCO3)cc1,inactive
26,COc1cc(/C=N/NC(=O)C2COc3ccccc3O2)ccc1O (centres undefined),3.2 µM (active)

row,Structure (SMILES),IC50
1,O=C(COc1ccccc1[N+](=O)[O-])N/N=C/c1ccc(O)cc1,6.73 µM (active)
2,O=C(NC1CCCCCC1)c1cccnc1Sc1ccc(Cl)cc1,inactive
3,COc1ccc(NN=Nc2nc3c([nH]2)c(=O)n(C)c(=O)n3C)cc1,25.4 µM (active)
4,Cc1c(C)n(Cc2ccccc2)c2ncnc(NN)c12,inactive
5,COc1ccc(C(=O)/C=C(\C)Nc2ccc(NC(C)=O)cc2)cc1,17.8 µM (active)
6,CCOC(=O)c1ccc(S(=O)(=O)Nc2nc3cc(S(=O)(=O)NC4=NCCCCC4)ccc3s2)cc1,inactive
7,COc1cc(/C=C2\C(=O)NN(c3ccccc3)C2=O)cc([N+](=O)[O-])c1O,59.3 µM (active)
8,CSc1ncc(CN2CCCC(C(=O)Nc3ccc(-c4ccco4)cc3)C2)cn1 (centres undefined),inactive
9,CN1C=CC=C/C1=C(\C#N)c1nc2ccccc2[nH]1,4.36 µM (active)
10,NN/C(=C\[N+](=O)[O-])Nc1ccc(Cl)cc1,inactive
11,COc1ccc(NCCc2ccccn2)cc1,2.41 µM (active)
12,c1coc(-c2nc(-c3ccco3)c(-c3ccco3)nc2-c2ccco2)c1,inactive
13,Oc1ccc(/C=N/Nc2ccc(Cl)nn2)cc1O,8.65 µM (active)
14,Oc1ccc(-c2nc(-c3ccc(F)cc3)c(-c3ccncc3)[nH]2)cc1,8.21 µM (active)
15,CC(/C=C/c1ccc(O)cc1)=N/O,3.08 µM (active)
16,Cc1ccc(-n2sc3ccccc3c2=O)cc1S(=O)(=O)N1CCCCC1,24.1 µM (active)
17,CCCC[C@@H]1CN=C(N)N1CCc1cc(C(F)(F)F)cc(C(F)(F)F)c1,inactive
18,Cc1cs/c(=N\N=C\c2ccc(O)cc2)n1Cc1ccco1,5.01 µM (active)
19,COc1cc(/C=N/NC(=O)CCn2nc(C)cc2C)ccc1O,6.73 µM (active)
20,COc1cc(/C=C(\C#N)C(=O)N2CCc3ccccc32)ccc1O,2.3 µM (active)
21,Cc1ccc(-n2nnnc2C(Cl)(Cl)c2nnnn2-c2ccc(C)cc2)cc1,inactive
22,COC1=C(Nc2ccc(O)cc2)C(=O)c2ccccc2C1=O,5.25 µM (active)
23,Cc1ccc(C)n1/N=C1/NC(=O)CS1,inactive
24,CCOc1cc(/C=N/Nc2nc(-c3cccs3)c(NC(C)=O)s2)ccc1O,9.71 µM (active)
25,NC(=O)N/N=C/c1ccc(N2CCOCC2)s1,10.7 µM (active)
26,CCC[C@@H]1CCCO[C@@](C(=O)NCc2ccc(S(C)(=O)=O)cc2)(C(F)(F)F)C1,inactive

row,Structure (SMILES),IC50
1,CN(C)c1ccc(NC(=O)C(=O)C2C(=O)Nc3ccccc32)cc1 (centres undefined),1.57 µM (active)
2,N#CCSc1nc(-c2ccccc2)nc2ccccc12,inactive
3,COC(=O)C1=C(O)/C(=C/c2cccc(OC)c2O)N=C1C,6.57 µM (active)
4,COc1ccc(C2=CC3=C(Br)C(=O)C(C)(OC(=O)c4ccc(Cl)nc4)C(=O)C3=CO2)cc1 (centres undefined),inactive
5,Oc1ccc(-c2csc(Nc3ncccn3)n2)cc1O,10.2 µM (active)
6,COc1cc(/C=N\NC(=O)C2CC3C=CC2C3)ccc1O (centres undefined),7.58 µM (active)
7,Nc1ccc(-c2sc(N)nc2-c2ccccc2)cc1,8.36 µM (active)
8,COc1cc(/C=N\Nc2nc(-c3cccs3)c(NC(C)=O)s2)ccc1O,4.67 µM (active)
9,COCCCNc1nnc(Cc2ccc(Cl)cc2)c(=O)[nH]1,inactive
10,C/C(=N/NC(=O)Cc1c(C)[nH][nH]c1=O)c1ccc(O)cc1,9.47 µM (active)
11,Cc1c(NC(=O)CCC2CCCCC2)cc(C(=O)N2CCOCC2)cc1[N+](=O)[O-],inactive
12,O=C(O)CSCC(=O)Nc1ccc(-c2nc3ccccc3s2)cc1,inactive
13,Nn1c(SCC(=O)NC(=O)Nc2ccc3c(c2)OCCO3)nnc1C1CC1,inactive
14,Cc1ccc2oc(=O)c(/C=C(\O)C(C)(C)C)nc2c1,6.56 µM (active)
15,COc1ccc2cc(-c3[nH]ncc3CN3CCCN(c4ccccc4)CC3)ccc2c1,inactive
16,Cc1cc(C(=O)c2cccs2)c(N)s1,32.8 µM (active)
17,CN(C)c1ccc(N2CC(C)(C)C2=O)cc1,3.63 µM (active)
18,Oc1ccc(/C=N/Nc2cc(N3CCCC3)nc(N3CCCC3)n2)cc1O,31.9 µM (active)
19,COc1ccc(-n2c(=O)c3c4c(sc3n3c(=S)[nH]nc23)CCC4)cc1,12 µM (active)
20,CC1(OC(=O)CCc2ccccc2)C(=O)C=C2C=C(c3ccc(C#N)cc3)N(Cc3ccco3)C=C2C1=O (centres undefined),inactive
21,COc1cc(-c2nnc(SCc3cc(=O)oc4cc(O)c(O)cc34)o2)cc(OC)c1OC,11.6 µM (active)
22,CCCn1c(SCC(=O)N2CCCC(C)C2)nnc1-c1ccccn1 (centres undefined),inactive
23,O=S(=O)(O)c1cccc2c(N=Nc3ccc(O)c4ncccc34)cccc12,inactive
24,Cc1ccc(NC(=O)NCCN2CCCCC2)cc1Cl,inactive
25,CC(C)CN(C)C(=O)CCc1nnc(Cc2cccc(C(F)(F)F)c2)o1,inactive
26,O=C(CSC1=NS(=O)(=O)c2ccccc21)Nc1ccccc1,inactive
